Reference: PubChem BioAssay AID1347417 (National Center for Advancing Translational Sciences (NCATS), 2020)
Hit rate of the full screen: of about 120,000 compounds, about 5,300 (4.4%) were called active. Roughly 22% stayed inconclusive and do not appear here. For the sample, actives were picked, then their nearest neighbours and some compounds at random. A number with no mark means an inactive call. Calls come from the whole dose curve; as a rule, active = well fitted inhibition curve with a large enough effect; inconclusive = small, poorly fitted or top-dose-only effect; inactive = no such curve, though single readings can be large or run the other way.

Experiment: qHTS Primary assay for Inhibitors of Plasmodium falciparum Dd2 growth in vitro; note: nearly all actives have a fitted effect of over 65% in size;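 for activity, negative = inhibition: plate controls were DMSO vehicle for no effect and reference drug for full effect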
Conditions: P. falciparum Dd2 growth, SYBR Green, 72 h; series mostly up to 28.9 µM; activity, negative = inhibition: at the top concentration
How it was run: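 Infected erythrocytes (Dd2, 0.3% parasitemia, 2.5% hematocrit final) are added to compound in RPMI-1640/Albumax II medium, grown 72 h at 37C in low oxygen, then lysed with saponin/Triton-X containing SYBR Green and read by fluorescence.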
Potency is the fitted concentration of half-maximal effect.

Compound	outcome	Potency	activity, negative = inhibition
CCc1nc(-c2ccc(OC3CCN(C(=O)Cc4c[nH]c5ccccc45)C3)cc2)no1 (configuration not stated)	–	–	2.05% [at 5.79 µM]
O=C(c1ccoc1)N1CCC(N2CC3CC(C2)[C@H]2CCCC(=O)N2C3)CC1 (some centres not stated)	–	–	-7.89%
O=C1CO[C@H]2CN(C3CCC3)C[C@H]2N1Cc1ccc(OC(F)(F)F)cc1	–	10000 nM (active)	–
O=C(Nc1ccc2ncnc(N3CCCCC3)c2c1)C1CCCCC1	inactive	–	–
Cc1ccc(S(=O)(=O)NC[C@H]2C[C@@H]3CCN2C[C@@H]3CN2CCN(c3ncccn3)CC2)cc1	inactive	–	–
O=C(NCCc1ccccn1)C1CCCN(c2nc(-c3ccccc3)nc3c2CCC3)C1 (configuration not stated)	–	–	-1.6%
Cc1noc(C)c1[S+](=O)([O-])N1CCCCC12Cc1ccccc1NC2=O (configuration not stated)	inactive	–	–
O=C(c1cccc2[nH]ccc12)N1C[C@@H](CO)[C@H](c2ccccn2)C1	–	–	9.59%
C=CCNC(=O)N1CC[C@H]2CC(=O)N(c3ccccc3)CC[C@H]2C1	–	–	-10.2% [at 44.1 µM]
COc1ccc(-c2cc([C@H]3CN4CC[C@H]3C[C@@H]4COC(=O)NC(C)C)nc(C)n2)cc1	inactive [at 44.1 µM]	–	–
Cc1cc(OC2CN([S+](=O)([O-])c3cccs3)C2)ccc1F	–	–	2.46% [at 44.1 µM]
CC1=NOC2(CCN(Cc3c[nH]c4ccccc34)CC2)C1	–	–	-4.88% [at 44.1 µM]
Cn1ccnc1C(=O)N1CCC2(CC1)CN(c1ncccn1)CC2CO (configuration not stated)	–	–	-6.56%
O=C(Cc1ccsc1)N1CCC(Oc2ccccc2)C1 (configuration not stated)	inactive	–	–
O=C1CC(c2ccccc2)N(C(=O)C2CC2)CCCN(C(=O)Cc2cccc(F)c2)CCN1 (configuration not stated)	–	–	-7.87%
COCCOCC(=O)N1CCCC(c2nc(-c3ccccc3)no2)CCNC(=O)CC1 (configuration not stated)	–	–	24.6%
Cc1ccc(C(=O)N2CCC(CCC(=O)N3CCc4ccccc4C3)CC2)cc1	inactive	–	–
COc1ccc(-c2noc([C@@H](C)NCc3ccc(F)cc3)c2C(=O)O)cc1	inactive	–	–
Cc1ccc(NC(=O)c2cnc(-c3ccccc3)nc2-c2ccncc2)cc1C	–	–	-4.94%
CC(=O)N1Cc2ccccc2CC2(CCCN(Cc3ccncc3)C2)C1 (configuration not stated)	–	–	-19.2%
CC(C)c1nc(-c2ccc(OC3CCN(C(=O)CCc4nc5ccccc5[nH]4)C3)cc2)no1 (configuration not stated)	–	1260 nM (active)	–
CC(=O)N1Cc2ccccc2CC2(CCN(Cc3ccc(O)cc3)CC2)C1	–	–	-15.7%
NC(=O)Cn1ccc2cc(OCC3CCN(c4cnccn4)CC3)cnc21	inactive [at 44.1 µM]	–	–
C=CCNC(=O)N1CCC(C2CCN(Cc3cccc(F)c3F)CC2)C1 (configuration not stated)	–	–	-5.92%
CCOc1ccc(CCNC(=O)c2ccc3c(c2)sc2nc(-c4ccc(F)cc4)cn23)cc1OCC	–	5620 nM (active)	–

Compound	outcome	Potency	activity, negative = inhibition
CC(C)C[C@@H]1N[C@H](C(=O)NC(C)C)Cc2c[nH]c3cccc1c23	–	–	-0.792% [at 44.1 µM]
CCOc1ccccc1N(CC)C(=O)Nc1cn(C)c(=O)c2ccccc12	inactive	–	–
COc1ccccc1C(=O)N1CCC(n2cnnc2C2CC2)CC1	–	–	8.5%
Cc1ccc(C(=O)Nc2ccc3c(N4CCCCC4)ncnc3c2)s1	–	5010 nM (active)	–
CCOc1ccc(NC(=O)N2c3ccccc3CC2c2noc(C3CCOCC3)n2)cc1 (configuration not stated)	–	–	-12.3%
CN(C)C[C@@H]1CN(C)C[C@H]1NC(=O)C1CCC1	–	–	32.2%
CCc1cc2c(-c3ccccc3)cc(=O)oc2c2c1OCN(Cc1ccc(C)cc1)C2	–	2240 nM (active)	–
C[C@H](O)c1onc(-c2ccc(F)cc2)c1C(=O)N1CCC1	–	–	-2.21% [at 44.1 µM]
Cc1ccc2cc(CCC(=O)O)c(=O)[nH]c2c1	–	–	9.25%
O=C(c1ccncc1)N1CCC(C2CCN(Cc3cccc(F)c3F)CC2)C1 (configuration not stated)	–	–	0.365%
COc1ccc(NC(=O)C2CCCN(S(=O)(=O)c3cccc4nonc34)C2)cc1Cl (configuration not stated)	inactive	–	–
Cc1cc(C)cc(C(=O)Nc2ccc3c(N4CCCC4)ncnc3c2)c1	–	708 nM (active)	–
CC(C)CN=C1S[C@H]2[C@H]([C@@H](O)[C@H](O)C[C@@H]2C(N)=O)N1Cc1ccc(F)cc1	inactive	–	–
Cc1cccc2nnc(N3CCN(C(=O)c4ccc(F)c(F)c4)CC3)n12	–	–	-14.3%
CC(C)(C)c1ccnc(N[C@H]2CO[C@H]3[C@@H]2OC[C@H]3OC(=O)Nc2cccc(C(F)(F)F)c2)n1	–	–	-5.75%
CN1c2cc(C(=O)Nc3ccccc3)ccc2C(=O)N2CCCCCC21 (configuration not stated)	–	–	10.4%
O=C1[C@@H]2C[C@@H](O)CN2C2(CN(Cc3ccc(OC(F)(F)F)cc3)C2)C(=O)N1Cc1ccccc1Cl	–	–	-3.76%
COC[C@H]1CCCN1Cc1nc(C2(O)CCN(C(=O)C3CCOCC3)CC2)cs1	–	–	4.46% [at 44.1 µM]
O=[S+]1([O-])NCC2(CCCN(Cc3ccncc3)C2)Oc2ncccc21 (configuration not stated)	–	–	116%
Cc1ccc(CN2CCCN(Cc3ccncc3)C(c3ccccc3)CC(=O)NCC2)s1 (configuration not stated)	–	1000 nM (active)	–
O=C(CN1C(=O)COc2ccc(S(=O)(=O)N3CCOCC3)cc21)N1CCN(c2cccc(Cl)c2)CC1	–	–	-25.6%
COCCCNC(=O)c1cc(C2CC2)nc2onc(C3CCCN3)c12 (configuration not stated)	–	–	-11.5%
CC(C)(C)c1csc(NC(=O)C[C@H]2NC(=O)c3ccccc3NC2=O)n1	inactive	–	–
O=C(NCCc1noc(C2CC2)n1)c1ccc2c(c1)OCO2	–	–	19.1%
C=C(C)COc1ccccc1C(=O)NC(C(=O)O)c1c(C)n[nH]c1C (configuration not stated)	–	–	14.8%

Compound	outcome	Potency	activity, negative = inhibition
CN1CC2(CCN(C(=O)c3cccn3C)CC2)CC1C(=O)N1CCOCC1 (configuration not stated)	–	–	2.81%
O=C(CN1CC2CC(C1)[C@H]1CCCC(=O)N1C2)N1CCN(c2ccccn2)CC1 (some centres not stated)	–	–	-18.1%
COCCNC(=O)[C@@H]1C[C@@H](O)CN1C1CCN(C(=O)CCc2ccccc2)CC1	–	–	21.1%
Cc1ncc2n1C(=O)N(C1CCN(C(=O)c3ccc(Cl)cc3)CC1)C2	–	–	14.4%
CCC(CC)NC(=O)c1ccc(-c2nnc3ccc(NC(=O)C4CCC4)cn23)cc1	–	2510 nM (active)	–
O=C(C1CCCC1)N1CC2(CCCN(C3CCCCC3)C2)Cc2ccccc21 (configuration not stated)	–	7940 nM (active)	–
CCN(CC)CCCNC(=O)c1cn(C)c2ccc(S(=O)(=O)N(C)C3CCCCC3)cc2c1=O	–	–	62%
CN(CCCn1cccn1)C(=O)C1CCN(C(=O)C2CCCC2)CC1	–	–	-0.759%
COc1ccc2[nH]c3c(c2c1)CCNC31CCN(C(=O)c2ccnn2C)CC1	inactive	–	–
Cc1cccc(CN2CCCN(Cc3ccncc3)C(c3ccccc3)CC(=O)NCC2)c1 (configuration not stated)	–	1260 nM (active)	–
C[C@@H](NC(=O)C[C@@H]1[C@H](O)CC[C@@H]2[C@](C)(CO)[C@H](O)CC[C@]21C)c1ccccc1	–	–	17.5% [at 44.1 µM]
COc1c(F)cccc1CN1CCOc2cc([S+](=O)([O-])N(C)C)ccc2C1	inactive [at 44.1 µM]	–	–
CC(C)c1ccc2oc(-c3cc(NC(=O)c4cccs4)ccc3Cl)nc2c1	inactive; activator; fitted 0.8913 uM	–	–
O=C(Nc1ccc(C2(C(=O)N3CCCCCC3)CCC2)cc1)C1CC1	inactive	–	–
CCOC(=O)c1ccc(NC(=O)Cn2ccn3nc(-c4ccccc4)c(CO)c3c2=O)cc1	–	–	-13.6%
CCNS(=O)(=O)c1cc(-c2nnc(Nc3cccc(C(F)(F)F)c3)c3ccccc23)ccc1C	–	–	-7.56%
Cc1cnc(C(=O)N(C)C2CCc3nnc(C)n3CC2)cn1 (configuration not stated)	inactive	–	–
CCCN(CC1CCOC1)S(=O)(=O)c1ccc2c(c1)CCCC2 (configuration not stated)	–	–	7.48% [at 5.79 µM]
CN1CCC(N2CC[C@H](c3nc4ccccc4s3)C2)CC1	–	–	-17.2% [at 44.1 µM]
Cn1ccnc1CNC(=O)C[C@@H]1C[C@H]2O[C@H](CNC(=O)NCc3ccccc3)[C@@H](O)[C@H]2O1	–	–	28.4%
COc1cccc(CC(=O)N2CCN(c3cc(-c4cccs4)[nH]n3)CC2)c1	inactive	–	–
Cc1ccc(CN2COc3cc(C)c4c(oc(=O)c5ccccc54)c3C2)cc1	–	1120 nM (active)	–
CCN1CCN(CCCNC(=O)c2ccc3c(c2)sc2nc(-c4ccc(OC)cc4)cn23)CC1	–	3160 nM (active)	–
O=C(CN1CCCC1=O)NC1CCCc2nc(-c3ccccc3)ncc21 (configuration not stated)	–	–	-6.14%
CCOc1ccc(C(=O)N2CCC3(CC2)c2nccn2-c2ccccc2CN3C)cc1	inactive [at 5.79 µM]	–	–

Compound	outcome	Potency	activity, negative = inhibition
COC[C@@H]1CN(Cc2cnn(C)c2C)C[C@H]1c1nc(C2CC2)no1	–	–	-16.5%
CCC(=O)Nc1ccc2nnc(-c3ccc(C(=O)Nc4ccc(OC)cc4)cc3)n2c1	–	708 nM (active)	–
COc1cccc(NC(=O)Nc2ccc3c(c2)N(C)C(=O)c2ccccc2S3)c1	–	12600 nM (active)	–
CC(C)CCN(C(=O)Nc1ccc(Cl)c(Cl)c1)C(C)c1cccs1 (configuration not stated)	–	10000 nM (active)	–
Cc1ccccc1NC(=O)N1CCC(CCNC(=O)c2ccoc2)CC1	–	–	2.98%
O=C(NCCN1CCCCC1)C1Cn2cccc2C(=O)N1Cc1ccccc1 (configuration not stated)	–	–	-22.8%
CC(C)c1ccc(NC(=O)c2cc(S(=O)(=O)N3CCc4ccccc4C3)ccc2F)cc1	inactive	–	–
Cc1cc(C(=O)N2CCCCCCn3c(nnc3-c3ccc(F)cc3)CC2)nn1C	inactive	–	–
CCOc1ccc(C(=O)N2CCN(CCc3ccccn3)CC2)cc1	–	2820 nM (active)	–
C=CCNC(=O)N1CC[C@H]2CC(=O)N(CC(N)=O)CC[C@H]2C1	–	–	-18.1% [at 44.1 µM]
CC[C@H]1CN2CC[C@H]1C[C@@H]2CNC(=O)c1ccc(N(C)C)cc1	–	–	-23.9% [at 44.1 µM]
CCNC(=O)N1C[C@@H]2OCC(=O)N(CCOC)[C@@H]2C1	–	–	1.69% [at 44.1 µM]
COCc1nncn1C1CCN(C(=O)c2ccccc2OC(F)(F)F)CC1	–	10000 nM (active)	–
NS(=O)(=O)c1ccc(NC(=O)COc2ccc(S(=O)(=O)NC3CCCCC3)cc2)cc1	inactive	–	–
COc1ccc(NC(=O)O[C@@H]2CO[C@H]3[C@@H]2OC[C@@H]3NC(=O)C2CCCCC2)cc1	–	–	-19.6% [at 44.1 µM]
COc1ccc(C(C(=O)O)N2CCCN(c3ccc(F)cc3)CC2)cc1F (configuration not stated)	–	–	-9.93%
CCCNC(=O)[C@@H]1Cc2cn(Cc3cc(C)on3)c3cccc(c23)[C@H](CC(C)C)N1	–	–	-0.167% [at 44.1 µM]
CCn1ncnc1C(C)NC1CCC2(CCNCC2)CC1 (configuration not stated)	–	–	29.3%
COc1ccc(CN2CCC3(COc4ccccc4C(=O)N3)C2)cc1 (configuration not stated)	–	–	-14.8%
O=C1CC(c2ccccc2)N(Cc2ccncc2)CCCN(Cc2cccnc2)CCN1 (configuration not stated)	–	4470 nM (active)	–
COc1ccc(N2CC(C(=O)N3CCSCC3)CC2=O)cc1Cl (configuration not stated)	–	–	-6.82%
CCC(CC)c1cc([C@H]2CN3CC[C@H]2C[C@@H]3CNC(=O)NCc2ccccc2)nc(-c2ccncc2)n1	–	631 nM (active)	–
